# Assay results reported in PubChem BioAssay (NCATS).
# Inconclusive results are not listed. Active and inactive are the calls of the source. The call rests on the fitted dose curve; in most records, active means well fitted cell-killing curve with a large enough effect; inconclusive means small, poorly fitted or top-dose-only effect; inactive means flat fitted curve, though single readings scatter.
# Assay: Cell Viability - LYMP2-002 (AID 977);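 further: compound exposure lasted 24 h at 37 °C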
# Conditions: LYMP2-002 lymphoblastoid cell viability, qHTS; series mostly up to 92.2 µM
# In short: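 Cytotoxicity is scored as concentration-dependent loss of cellular ATP in a human lymphoblastoid line after 24 hr compound treatment at 37 C. AC50 is obtained by modelling concentration-response data with the Hill equation.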
# Potency means the concentration at half of the fitted maximal effect.
row,SMILES,Potency
1,CCCCCCCCCCCC[N+](C)(C)CCOc1ccccc1,50.1 µM (active)
2,CC[n+]1c(-c2ccccc2)c2cc(N)ccc2c2ccc(N)cc21,15.8 µM (active)
3,CNC(=O)Oc1cccc2ccccc12,inactive
4,CN(C)C(=S)SSC(=S)N(C)C,0.316 µM (active)
5,COP(=O)(OC)OC=C(Cl)Cl,inactive
6,O=C(CCl)c1ccc(Cl)cc1Cl,7.94 µM (active)
7,Oc1c(Br)cc(Br)cc1Br,inactive

# Assay: Cell Viability - LYMP2-006 (AID 978);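 further: cells exposed to compound for 24 hours; nearly all actives have a fitted effect of over 60% in size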
# Conditions: LYMP2-006 lymphoblastoid cell viability, qHTS; series mostly up to 92.2 µM
# In short: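 In this cytotoxicity screen, the human lymphoblastoid line grew in complete medium with test compounds for 24 hr at 37 C. Cellular ATP served as the viability signal.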
row,SMILES,Potency
1,CCCCCCCCCCCC[N+](C)(C)CCOc1ccccc1,20 µM (active)
2,CC[n+]1c(-c2ccccc2)c2cc(N)ccc2c2ccc(N)cc21,10 µM (active)
3,CNC(=O)Oc1cccc2ccccc12,inactive
4,CN(C)C(=S)SSC(=S)N(C)C,0.251 µM (active)
5,C[C@@H]1C[C@@H]([C@H](O)CC2CC(=O)NC(=O)C2)C(=O)[C@@H](C)C1,2.51 µM (active)
6,COP(=O)(OC)OC=C(Cl)Cl,inactive
7,O=C(CCl)c1ccc(Cl)cc1Cl,7.94 µM (active)
8,Oc1c(Br)cc(Br)cc1Br,inactive

# Assay: Cell Viability - LYMP2-007 (AID 979);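 further: cells exposed to compound for 24 h before reading; nearly all actives have a fitted effect of over 60% in size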
# Conditions: LYMP2-007 lymphoblastoid cell viability; series mostly up to 92.2 µM
# In short: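 Human lymphoblastoid LYMP2-007 cells (2500/well) preincubated 5 h at 37 C, then treated 24 h at 37 C in complete medium. Viability by CellTiter-Glo ATP luminescence after 30 min at room temperature; AC50 from Hill fits.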
row,SMILES,Potency
1,CCCCCCCCCCCC[N+](C)(C)CCOc1ccccc1,25.1 µM (active)
2,CC[n+]1c(-c2ccccc2)c2cc(N)ccc2c2ccc(N)cc21,12.6 µM (active)
3,COC(=O)C1=C(C)NC(C)=C(C(=O)OC)C1c1ccccc1[N+](=O)[O-],39.8 µM (active)
4,Oc1ccc(Cl)cc1Sc1cc(Cl)ccc1O,39.8 µM (active)
5,CNC(=O)Oc1cccc2ccccc12,inactive
6,CN(C)C(=S)SSC(=S)N(C)C,0.316 µM (active)
7,COP(=O)(OC)OC=C(Cl)Cl,inactive
8,O=C(CCl)c1ccc(Cl)cc1Cl,5.01 µM (active)
9,Oc1c(Br)cc(Br)cc1Br,inactive

# Assay: Cell Viability - LYMP2-008 (AID 980); further: nearly all actives have a fitted effect of over 60% in size
# Conditions: LYMP2-008 lymphoblastoid cell viability, qHTS; series mostly up to 92.2 µM
# In short: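 LYMP2-008 lymphoblastoid cells (2500/well) plated 5 h, then treated 24 h at 37 C in complete medium. Viability read as intracellular ATP by CellTiter-Glo luminescence after 30 min at room temperature; AC50 from Hill fits.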
row,SMILES,Potency
1,CCCCCCCCCCCC[N+](C)(C)CCOc1ccccc1,25.1 µM (active)
2,CC[n+]1c(-c2ccccc2)c2cc(N)ccc2c2ccc(N)cc21,10 µM (active)
3,CNC(=O)Oc1cccc2ccccc12,inactive
4,CN(C)C(=S)SSC(=S)N(C)C,0.251 µM (active)
5,COP(=O)(OC)OC=C(Cl)Cl,inactive
6,O=C(CCl)c1ccc(Cl)cc1Cl,7.94 µM (active)
7,Oc1c(Br)cc(Br)cc1Br,inactive
